Source: PubChem BioAssay (NCATS)
Records with an inconclusive call do not appear. Activity calls are given as the source filed them. Calls follow the shape of the dose curve; as a rule, active = well fitted cell-killing curve with a large enough effect; inconclusive = small, poorly fitted or top-dose-only effect, or effect the other way; inactive = flat fitted curve, though single readings scatter.

system: PA-1; assay: Primary qHTS to identify gynecologic anti-cancer compounds using libraries of approved drugs and bioactive compounds (AID 1345084); conditions: Gynecologic cancer cell panel viability, ATPlite luminescence, 48 h; series mostly up to 57.5 µM; activity change, negative = cytotoxicity: at the top concentration; also: nearly all actives have a fitted effect of over 55% in size
How it was run: (§1)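 Measured: luminescence after ATPlite addition (15 min, RT). Exposure: 48 h, 37 C, 5% CO2.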
% is scaled to controls: 0 for no effect and ±100 for the full control effect; potency is read from the fitted curve at half-maximal effect.

| Structure (SMILES) | activity change, negative = cytotoxicity | Potency |
| --- | --- | --- |
| CCC1(c2ccccc2)CCC(=O)NC1=O (stereo not drawn) | 3.01% (inactive) |  |
| CN(C)C(=O)Oc1cc(OC(=O)N(C)C)cc(C(O)CNC(C)(C)C)c1 (stereo not drawn) | 6.13% (inactive) |  |
| Oc1ccc([C@H]2CNCc3c2ccc(O)c3O)cc1O | -2.68% (inactive) |  |
| CCOC(=O)C(c1c(O)c2ccccc2oc1=O)c1c(O)c2ccccc2oc1=O | 9.22% (inactive) |  |
| ClCc1cccc(Cl)c1 | 18.2% (inactive) |  |
| OC(c1ccccc1)(c1ccccc1)C1CCNCC1 | 1.03% (inactive) |  |
| CCOC(=O)C1(c2ccccc2)CCN(CCc2ccc(N)cc2)CC1 | 13.1% (inactive) |  |
| CCOC(=O)NC(O)C(Cl)(Cl)Cl (stereo not drawn) | 4.29% (inactive) |  |
| C[C@H]1CNCCc2ccc(Cl)cc21 | 6.64% (inactive) |  |
| COP(=O)(OC)OC=C(Cl)Cl | -2.94% (inactive) |  |
| CC(C)(C)OC(=O)c1ncn2c1[C@@H]1CCCN1C(=O)c1c(Br)cccc1-2 | 0.488% (inactive) |  |
| NC(=O)OCCCc1ccccc1 | -4.62% (inactive) |  |
| C[C@]12CC[C@H](O)CC1=CC[C@@H]1[C@@H]2CC[C@]2(C)C(=O)CC[C@@H]12 |  | inactive |
| OC(O)C(Cl)(Cl)Cl | 2.43% (inactive) |  |
| CCCCC1C(=O)NC(=O)N(C2CCCCC2)C1=O (stereo not drawn) | -4.97% (inactive) |  |
| CN1C[C@@H](NS(=O)(=O)N(C)C)C[C@@H]2c3cccc4c3c(cn4C)C[C@H]21 | 0.217% (inactive) |  |
| CC(Cc1ccccc1)NCCCCl (stereo not drawn) | 8.35% (inactive) |  |
| C[C@]12CC[C@H]3[C@@H](CCC4=CC(=O)CC[C@@H]43)[C@@H]1CC[C@@H]2O |  | 10 µM (active) |

system: SKOV3; assay: as above; conditions: Gynecologic cancer cell panel viability, ATPlite luminescence, 48 h; series mostly up to 57.5 µM; activity change, negative = cytotoxicity: at the top concentration
How it was run: as §1

| Structure (SMILES) | activity change, negative = cytotoxicity | Potency |
| --- | --- | --- |
| CC(C)=C[C@@H]1[C@@H](C(=O)OCc2coc(Cc3ccccc3)c2)C1(C)C | -0.247% (inactive) |  |
| CCN(CC)C(C)C(=O)c1ccccc1 (stereo not drawn) | 20.2% (inactive) |  |
| Nc1ccc(Cl)cc1C(=O)c1ccccc1F | 0% (inactive) |  |
| COc1ccc(C(=O)N2CCCC2=O)cc1 | -6.03% (inactive) |  |
| CC(C)C(Br)C(=O)NC(N)=O (stereo not drawn) | 6.07% (inactive) |  |
| C#C[C@]1(O)CC[C@H]2[C@@H]3CCC4=CC(=O)CCC4=C3C=C[C@@]21CC | 29.1% (inactive) |  |
| CC(CC(C(N)=O)(c1ccccc1)c1ccccc1)N(C)C (stereo not drawn) | -1.3% (inactive) |  |
| C#C[C@]1(O)C=C[C@H]2[C@@H]3CCC4=CC(=O)CC[C@@H]4[C@H]3CC[C@@]21CC | 14.9% (inactive) |  |
| C[C@@H]1CC[C@H]2[C@@H](C)C(=O)O[C@@H]3O[C@@]4(C)CC[C@@H]1[C@]32OO4 | -1.73% (inactive) |  |
| CNC(C)Cc1ccccc1OC (stereo not drawn) | -1.35% (inactive) |  |
| CC(Cc1ccccc1)NCc1ccccc1Cl (stereo not drawn) | 1.23% (inactive) |  |
| Nc1ccccc1C(=O)OCC(O)CO (stereo not drawn) | -12.9% (inactive) |  |
| CC(C)NCC(O)c1ccc(N)c(C#N)c1 (stereo not drawn) | 5.13% (inactive) |  |
| Sc1ccccc1Cl | 11.8% (inactive) |  |
| CCN(CC)CCOC(=O)C(C)(c1ccccc1)c1ccccc1 | 20.9% (inactive) |  |
| COc1ccc2[nH]cc(CCN(C(C)C)C(C)C)c2c1 | 2.55% [at 116 µM] (inactive) |  |
| COc1cc(CC#N)cc(OC)c1OC | 3.01% (inactive) |  |
| O=C(CBr)Nc1ccc(Cl)cc1C(=O)c1ccccc1F | 3.4% (inactive) |  |
| COP(=S)(OC)Oc1ccc(S(N)(=O)=O)cc1 | 5.47% (inactive) |  |
| C[N+](C)(C)CCOC(=O)C(O)(c1ccccc1)c1ccccc1 | 7.65% (inactive) |  |

| Structure (SMILES) | activity change, negative = cytotoxicity | Potency |
| --- | --- | --- |
| ClCCCN1CCN(c2cccc(Cl)c2)CC1 | -0.472% (inactive) |  |
| CCc1ccc(C2CCNCC2)cc1 | 0% (inactive) |  |
| CCC1(c2ccccc2)CCC(=O)NC1=O (stereo not drawn) | 7.59% (inactive) |  |
| CN(C)C(=O)Oc1cc(OC(=O)N(C)C)cc(C(O)CNC(C)(C)C)c1 (stereo not drawn) | 26.2% (inactive) |  |
| Oc1ccc([C@H]2CNCc3c2ccc(O)c3O)cc1O | 5.57% (inactive) |  |
| CCOC(=O)C(c1c(O)c2ccccc2oc1=O)c1c(O)c2ccccc2oc1=O | 7.13% (inactive) |  |
| ClCc1cccc(Cl)c1 | 13.5% (inactive) |  |
| OC(c1ccccc1)(c1ccccc1)C1CCNCC1 | 5.74% (inactive) |  |
| CCOC(=O)C1(c2ccccc2)CCN(CCc2ccc(N)cc2)CC1 | -1.32% (inactive) |  |
| CCOC(=O)NC(O)C(Cl)(Cl)Cl (stereo not drawn) | 8.13% (inactive) |  |
| C[C@H]1CNCCc2ccc(Cl)cc21 | -21% (inactive) |  |
| COP(=O)(OC)OC=C(Cl)Cl | -11.8% (inactive) |  |
| CC(C)(C)OC(=O)c1ncn2c1[C@@H]1CCCN1C(=O)c1c(Br)cccc1-2 | 6.91% (inactive) |  |
| NC(=O)OCCCc1ccccc1 | 13.9% (inactive) |  |
| C[C@]12CC[C@H](O)CC1=CC[C@@H]1[C@@H]2CC[C@]2(C)C(=O)CC[C@@H]12 |  | inactive |
| OC(O)C(Cl)(Cl)Cl | 7.7% (inactive) |  |
| CCCCC1C(=O)NC(=O)N(C2CCCCC2)C1=O (stereo not drawn) | 0% (inactive) |  |
| CN1C[C@@H](NS(=O)(=O)N(C)C)C[C@@H]2c3cccc4c3c(cn4C)C[C@H]21 | 8.96% (inactive) |  |
| CC(Cc1ccccc1)NCCCCl (stereo not drawn) | -6.07% (inactive) |  |
| C[C@]12CC[C@H]3[C@@H](CCC4=CC(=O)CC[C@@H]43)[C@@H]1CC[C@@H]2O | 18.6% (inactive) |  |

system: Tov-21-G; assay: as above; conditions: Gynecologic cancer cell panel viability, ATPlite luminescence, 48 h; series mostly up to 57.5 µM; activity change, negative = cytotoxicity: at the top concentration
How it was run: as §1

| Structure (SMILES) | activity change, negative = cytotoxicity | Potency |
| --- | --- | --- |
| CC(C)=C[C@@H]1[C@@H](C(=O)OCc2coc(Cc3ccccc3)c2)C1(C)C | -3.11% (inactive) |  |
| CCN(CC)C(C)C(=O)c1ccccc1 (stereo not drawn) | -1.69% (inactive) |  |
| Nc1ccc(Cl)cc1C(=O)c1ccccc1F | 2.81% (inactive) |  |
| COc1ccc(C(=O)N2CCCC2=O)cc1 | 0.816% (inactive) |  |
| CC(C)C(Br)C(=O)NC(N)=O (stereo not drawn) | 0.561% (inactive) |  |
| C#C[C@]1(O)CC[C@H]2[C@@H]3CCC4=CC(=O)CCC4=C3C=C[C@@]21CC | -0.0895% (inactive) |  |
| CC(CC(C(N)=O)(c1ccccc1)c1ccccc1)N(C)C (stereo not drawn) | 0.451% (inactive) |  |
| C#C[C@]1(O)C=C[C@H]2[C@@H]3CCC4=CC(=O)CC[C@@H]4[C@H]3CC[C@@]21CC | 3.8% (inactive) |  |
| C[C@@H]1CC[C@H]2[C@@H](C)C(=O)O[C@@H]3O[C@@]4(C)CC[C@@H]1[C@]32OO4 | 6% (inactive) |  |
| CNC(C)Cc1ccccc1OC (stereo not drawn) | 11.6% (inactive) |  |
| CC(Cc1ccccc1)NCc1ccccc1Cl (stereo not drawn) | -1.56% (inactive) |  |
| Nc1ccccc1C(=O)OCC(O)CO (stereo not drawn) | 1.67% (inactive) |  |
| CC(C)NCC(O)c1ccc(N)c(C#N)c1 (stereo not drawn) | 0.523% (inactive) |  |
| Sc1ccccc1Cl | -7.5% (inactive) |  |
| CCN(CC)CCOC(=O)C(C)(c1ccccc1)c1ccccc1 | 1.87% (inactive) |  |
| COc1ccc2[nH]cc(CCN(C(C)C)C(C)C)c2c1 | 9.21% [at 116 µM] (inactive) |  |
| COc1cc(CC#N)cc(OC)c1OC | 18.4% (inactive) |  |
| O=C(CBr)Nc1ccc(Cl)cc1C(=O)c1ccccc1F | -5.95% (inactive) |  |
| COP(=S)(OC)Oc1ccc(S(N)(=O)=O)cc1 | 0.878% (inactive) |  |
| C[N+](C)(C)CCOC(=O)C(O)(c1ccccc1)c1ccccc1 | 0.893% (inactive) |  |

| Structure (SMILES) | activity change, negative = cytotoxicity | Potency |
| --- | --- | --- |
| ClCCCN1CCN(c2cccc(Cl)c2)CC1 | -2.35% (inactive) |  |
| CCc1ccc(C2CCNCC2)cc1 | -1.46% (inactive) |  |
| CCC1(c2ccccc2)CCC(=O)NC1=O (stereo not drawn) | 0.65% (inactive) |  |
| CN(C)C(=O)Oc1cc(OC(=O)N(C)C)cc(C(O)CNC(C)(C)C)c1 (stereo not drawn) | -0.376% (inactive) |  |
| Oc1ccc([C@H]2CNCc3c2ccc(O)c3O)cc1O | 0.172% (inactive) |  |
| CCOC(=O)C(c1c(O)c2ccccc2oc1=O)c1c(O)c2ccccc2oc1=O | 14.4% (inactive) |  |
| ClCc1cccc(Cl)c1 | 0.0907% (inactive) |  |
| OC(c1ccccc1)(c1ccccc1)C1CCNCC1 | -0.611% (inactive) |  |
| CCOC(=O)C1(c2ccccc2)CCN(CCc2ccc(N)cc2)CC1 | 0.166% (inactive) |  |
| CCOC(=O)NC(O)C(Cl)(Cl)Cl (stereo not drawn) | 11% (inactive) |  |
| C[C@H]1CNCCc2ccc(Cl)cc21 | -1.67% (inactive) |  |
| COP(=O)(OC)OC=C(Cl)Cl | -1.1% (inactive) |  |
| CC(C)(C)OC(=O)c1ncn2c1[C@@H]1CCCN1C(=O)c1c(Br)cccc1-2 | -1.87% (inactive) |  |
| NC(=O)OCCCc1ccccc1 | 5.74% (inactive) |  |
| C[C@]12CC[C@H](O)CC1=CC[C@@H]1[C@@H]2CC[C@]2(C)C(=O)CC[C@@H]12 |  | inactive |
| OC(O)C(Cl)(Cl)Cl | -2.01% (inactive) |  |
| CCCCC1C(=O)NC(=O)N(C2CCCCC2)C1=O (stereo not drawn) | -2.9% (inactive) |  |
| CN1C[C@@H](NS(=O)(=O)N(C)C)C[C@@H]2c3cccc4c3c(cn4C)C[C@H]21 | -1.65% (inactive) |  |
| CC(Cc1ccccc1)NCCCCl (stereo not drawn) | 26.6% (inactive) |  |
| C[C@]12CC[C@H]3[C@@H](CCC4=CC(=O)CC[C@@H]43)[C@@H]1CC[C@@H]2O | 1.23% (inactive) |  |
